According to PubChem BioAssay AID1030 (National Center for Advancing Translational Sciences (NCATS), 2008):
Among all 220,000 compounds or so, about 16,000 (7.3%) were called active. Roughly 25% stayed inconclusive and do not appear here. The sample holds actives, similar compounds and a random draw of the others, so the mix is not that of the screen. The call rests on the fitted dose curve; in most records, active means well fitted inhibition curve with a large enough effect (not every such curve was filed as active); inconclusive means small, poorly fitted or top-dose-only effect, or another doubt; inactive means no such curve, though single readings can be large or run the other way.

biological target: Aldehyde dehydrogenase 1A1 (Homo sapiens) (UniProt P00352); assay: qHTS Assay for Inhibitors of Aldehyde Dehydrogenase 1 (ALDH1A1); conditions: Purified ALDH1A1, NADH fluorescence, propionaldehyde substrate; series mostly up to 75.3 µM; activity, negative = inhibition: at the top concentration;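 on activity, negative = inhibition: plate controls were no enzyme wells and a reference inhibitor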
Sequence (P00352 whole entry, looked up): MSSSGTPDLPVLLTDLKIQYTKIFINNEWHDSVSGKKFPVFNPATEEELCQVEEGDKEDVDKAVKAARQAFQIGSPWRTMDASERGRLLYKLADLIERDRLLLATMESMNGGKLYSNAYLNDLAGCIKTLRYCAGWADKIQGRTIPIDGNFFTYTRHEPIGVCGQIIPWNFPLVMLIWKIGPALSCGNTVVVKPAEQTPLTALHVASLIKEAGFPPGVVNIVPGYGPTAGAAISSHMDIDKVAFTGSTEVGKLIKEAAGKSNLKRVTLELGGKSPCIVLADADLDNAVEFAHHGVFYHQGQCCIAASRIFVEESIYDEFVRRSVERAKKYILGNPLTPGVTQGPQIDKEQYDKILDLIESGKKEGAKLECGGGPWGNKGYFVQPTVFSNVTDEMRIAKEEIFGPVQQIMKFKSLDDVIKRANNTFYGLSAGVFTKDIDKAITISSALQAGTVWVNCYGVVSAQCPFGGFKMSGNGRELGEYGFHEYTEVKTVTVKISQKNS
Potency means the concentration at half of the fitted maximal effect.

activity, negative = inhibition, inactive:
CCN(CC)CCNc1nc(-c2ccc(OC(F)F)cc2)c(C)s1 -2.65%
Nc1ccc(C(=O)NCc2ccccc2)cc1 11.1%
O=C(c1ccco1)N1CCN(C(=O)C2CC(c3ccc(F)cc3)=NO2)CC1 (stereo not given) 5.77%
O=C(Nc1cccc(NC(=O)N2CCN(c3ccccc3)CC2)c1)N1CCN(c2ccccc2)CC1 -6.69%
Cc1cc(-c2nnc(CCC(=O)NC(c3ccccc3)c3ccccc3)o2)no1 -6.35%
CCC(CC)NC(=O)/C=C/c1cccc([N+](=O)[O-])c1 -3.2%
C#CCOCCOCCOCCNc1nc(N2CCN(C(=O)[C@H](CCC(=O)O)n3cc(C(N)CO)nn3)CC2)nc(N2CCN(C(=O)[C@H](Cc3ccc(O)cc3)n3cc(C(N)[C@H](C)CC)nn3)CC2)n1 (stereo not given in full) -1.39%
Cc1cccc(NC(=O)Nc2ccc3c(c2)OCO3)n1 -5.97%
C/C(N)=C(/C#N)C(=O)COC(=O)c1cc(-c2ccccc2)nc2ccc(Br)cc12 3.96%
CC(=O)c1cnc(SCC(=O)O)nc1C 6.8%
Oc1ccccc1CNCc1ccccc1O -6.72% [at 13.5 µM]
CN1CCN(c2ccc(S(=O)(=O)Nc3ccccc3)cc2[N+](=O)[O-])CC1 -5.79%
O=C(O)c1ccc2c(c1)C(=O)N(NC(=O)c1ccc(O)cc1)C2=O 1.02%
CC1CN(C(=S)SCC(=O)c2ccccc2)CC(C)O1 (stereo not given) 0.843%
CC(=O)Oc1ccc(C)cc1N1C(=O)c2ccc(C(=O)O)cc2C1=O 2.51%
COc1cc(CNC2CCCCC2)c(Br)cc1OC1CCCC1 -3.19%
O=C(C1CCCN1S(=O)(=O)c1ccc(Br)cc1)N1CCOCC1 (stereo not given) 1.94%
O=C(NCCCN1CCOCC1)c1ccc([N+](=O)[O-])cc1[N+](=O)[O-] 2.46%
Cc1c(NC(=O)CCC2CCCCC2)cc(C(=O)N2CCOCC2)cc1[N+](=O)[O-] 3.98%
COc1cc(COCC(O)CN2CCN(Cc3ccc4c(c3)OCO4)CC2)cc(OC)c1OC (stereo not given) -0.814%
O=C(/C=C/c1c(Cl)cccc1Cl)NCc1ccccc1 5.21%
CCC1(C)Cc2c(sc3nc(SC)[nH]c(=O)c23)CO1 (stereo not given) 0.569%
Cc1c(C(N)=O)sc2ncn(CCOc3ccccc3)c(=O)c12 -1.68%

Potency, active:
Clc1ccccc1CSc1nnc(-c2ccco2)c(-c2ccco2)n1 10 µM
CN(C)/C=C1\C=C(c2ccccc2)OC1=O 10 µM
O=C1c2ccccc2C(=O)N1CCC(O)C[N+](=O)[O-] (stereo not given) 22.4 µM
O=C(CSc1nc(-c2ccco2)cc(C(F)(F)F)n1)N1CCc2ccccc2C1 11.2 µM
C=CCn1c(-c2ccc3[nH]c(C)c(C)c3c2)n[nH]c1=S 12.6 µM
COc1ccccc1NC(=O)/C=C/C(N)=O 28.2 µM
O=[N+]([O-])c1cc(Cl)cc(/C=N/NC(=S)Nc2cc(S(=O)(=O)N3CCOCC3)ccc2Cl)c1O 0.178 µM
